# In PubChem BioAssay AID488900 (National Center for Advancing Translational Sciences (NCATS), 2010):
# Results filed as inconclusive are left out. Where a call stands in place of a potency, no number is given. Active and inactive are the calls of the source. The call rests on the fitted dose curve; in most records, active means well fitted curve in the direction sought with a large enough effect; inconclusive means small, poorly fitted or top-dose-only effect, or effect the other way, or another doubt; inactive means no such curve, though single readings can be large or run the other way.
# Assay: Secondary Assay for lipid storage modulators: Hela cell LDSA assay for probe SAR
# Details: HeLa lipid droplet accumulation, BODIPY 493/503 cytometry, oleate-fed; series mostly up to 46.1 µM
# Source text: NIH Molecular Libraries Probe Production Centers Network [MLPCN] NIH Chemical Genomics Center [NCGC] MLPCN Grant: 1 R03 MH085686-01 Assay Submitter (PI): Beller, Mathias; Max-Planck-Institut fur Biophysikalische Chemie NCGC Assay Overview: Storing lipids as a reservoir for energy or the anabolism of elementary metabolites is a common feature of probably all cells and is conserved from bacteria to humans. The universal cellular lipid storage organelle is the so-called lipid storage droplet (LD). Although ubiquitous, LDs share a simple structure composed of a hydrophobic core that harbors the storage lipids, which is shielded by a droplet-specific phospholipid monolayer to which proteins are attached. The current model of LD biogenesis involves an incorporation of the lipid core into the membrane leaflets of the endoplasmic reticulum (ER) followed by a subsequent budding-like maturation of a LD, which ultimately pinches off. Once released, LD volume can increase by localized lipogenesis or fusion of existing droplet. Storage lipids are re-mobilized enzymatically by lipase activity. Lipase regulation in the adipocyte is heavily studied and involves multiple components including catecholamine signaling, the LD-associated proteins Perilipin and comparative gene identification (CGI-58) and at least two lipases named hormone sensitive lipase (HSL) and adipocyte triglyceride lipase (ATGL). LD regulation outside of the adipocyte is poorly understood and only few components are known. However, there is an urgent need to learn more about ectopic fat depots as mislocalized storage of lipids, for example in the liver or muscle, is an eminent health problem associated with insulin resistance or the metabolic syndrome.
# NCGC Assay Protocol Summary: The assay was performed with Hela cells, using an oleic acid feeding protocol similar to the S3 assay. We dispensed 4 uL of cells to give 700 cells/well into Greiner bio-one 1,536-well plates (black walled, clear bottom). Triacsin C (Sigma-Aldrich T-4540), an inhibitor of long-chain fatty acyl CoA synthetase that blocks synthesis of triglycerides, was used as a positive control for lipid under-storage using a final concentration of 20 uM. The orexin antagonist, SB408124 - previously identified to stimulate lipid over-storage, was used as a positive control for lipid over-storage using a final concentration of 20 uM. A total of 23 nL of compound solution of different concentrations were transferred to the assay plates using a Kalypsys pin tool equipped with a 1,536-pin array containing 10-nL slotted pins (FP1S10, 0.457-mm diameter, 50.8 mm long; V&P Scientific). One microliter of oleic acid was added (400 uM final concentration), and the plate was lidded with stainless steel rubber gasket lined lids containing pinholes. After 18-24 h incubation at […] and 95% humidity, 4 uL of the dyes BODIPY 493/503 (Molecular Probes) and the Cell Tracker Red CMTPX dye (Molecular Probes) were added to the wells to stain lipid droplets and enumerate cell number, respectively. Fluorescence was detected by excitation of the fluorophores with a 488-nm laser on an Acumen Explorer (TTP Lab Tech). The total intensity in channel 2 (500-530 nm) reflected lipid droplet accumulation. Cells were detected using channel 3 (575-640 nm) with 5-um width and 100-um depth filters. The ratio of the number of objects in PMT channel 2 over the number of objects in PMT channel 3 was also calculated. Percent activity was computed relative to an internal control (100% inhibited lipid droplet deposition due to the presence of 20 uM Triacsin C), which was added to 32 wells/plate.
row,Compound,Potency
1,CCOc1ccc(CCNC(=O)c2cc3sccc3[nH]2)cc1OCC,inactive
2,O=C(NC1CCCc2c1cnn2-c1cc(F)cc(F)c1)c1cccc2nccnc12 (stereo not given),8.65 µM (active)
3,COc1ccc(-c2cnc(SCC(=O)Nc3nc(C)cs3)n2Cc2ccco2)cc1,inactive
4,O=C(Cc1ccccc1)NC1CCCc2c1cnn2-c1ccc(F)cc1F (stereo not given),inactive
5,COc1ccc(CCNC(=O)c2cc3sccc3n2Cc2ccc(Cl)cc2)cc1OC,inactive
6,Cc1ccc(-c2cnc(SCC(=O)Nc3nc(C)cs3)n2Cc2ccco2)cc1,inactive
7,CCOC(=O)C1CCN(C(=O)C2(NC(=O)NCc3ccccc3)CCCCC2)CC1,inactive
8,O=C(NC1CCCc2c1cnn2-c1ccc(F)cc1F)c1ccn[nH]1 (stereo not given),inactive
9,COc1ccc(CCNC(=O)c2cc3sccc3n2Cc2ccccc2)cc1OC,inactive
10,CN(C)CC(=O)NC1CCCc2c1cnn2-c1ccc(F)cc1F (stereo not given),inactive
11,O=C(NC1CCCc2c1cnn2-c1ccc(F)cc1F)C1CCCCN1 (stereo not given),inactive
12,CCOc1ccc(CCNC(=O)c2cc3sc(CC)cc3n2C)cc1OCC,0.217 µM (active)
13,O=C(NC1CCCCC1)NC1(C(=O)N2CCCC2)CCCCC1,inactive
14,COc1ccc(-c2cnc(SCC(=O)Nc3nccs3)n2Cc2ccccc2)cc1,inactive
15,O=C(NC1CCCc2c1cnn2-c1ccc(F)cc1F)c1ccccc1 (stereo not given),inactive
